Source: PubChem BioAssay
Active and inactive are the calls of the source.

Key:
[1] = tested on: Plasmodium falciparum Sir2 (PF13_0152, Sir2A); assay: Plasmodium falciparum Sir2A binding compounds – biochemical, small-molecule microarray, 635 nm fluorescence, primary screen (AID 1098); conditions: fluorescence 635 nm, higher = more signal;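 further: score merges spot fluorescence intensity with its signal-to-noise ratio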
[2] = probe aDKK1 binding to arrayed compounds – biochemical, biotinylated probe, 635/667 nm fluorescence, primary screen (AID 1099); conditions: small-molecule microarray, higher = more signal;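 further: score merges 667nm spot fluorescence with signal to noise across triplicate slides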
[3] = probe aCHRDL2 binding to arrayed compounds – biochemical, biotinylated probe, 635/667 nm fluorescence, primary screen (AID 1100); conditions: small-molecule microarray, higher = more signal
[4] = change in splice reporter luminescence, either direction, cell-based, HEK293, spliceosome inhibition project, primary screen (AID 1101); conditions: HEK293 splicing luciferase reporter, 24 h, higher = more signal, called active from +8 up or from −8 down;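 further: HEK293 cells carrying a splicing-competent luciferase reporter gene; test concentration not given here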
[5] = biological target: Fibroblast growth factor 10 (Homo sapiens) (UniProt O15520); assay: compounds binding fibroblast growth factor 10 – biochemical, small-molecule microarray, 635 nm fluorescence, primary screen (AID 1102); conditions: FGF10 binding, fluorescence 635 nm, higher = more signal
Chain of Fibroblast growth factor 10 (Homo sapiens) (O15520 whole entry, looked up): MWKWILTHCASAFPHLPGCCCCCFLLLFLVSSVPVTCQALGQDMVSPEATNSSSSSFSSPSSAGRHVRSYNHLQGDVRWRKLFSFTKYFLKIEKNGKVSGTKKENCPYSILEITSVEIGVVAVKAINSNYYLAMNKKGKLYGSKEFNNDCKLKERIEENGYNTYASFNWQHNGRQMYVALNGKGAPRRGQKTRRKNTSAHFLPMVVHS

[6] = tested on: glycogen synthase kinase-3 (GSK3A per assay name; protocol says GSK3B); assay: compounds binding glycogen synthase kinase-3 – biochemical, small-molecule microarray, 635 nm fluorescence, GSK3A, primary screen (AID 1103); conditions: fluorescence 635 nm, higher = more signal; further: the record names both GSK3A and GSK3B
[7] = biological target: Epidermal growth factor receptor (Homo sapiens) (UniProt P00533); assay: compounds binding epidermal growth factor receptor – biochemical, small-molecule microarray, 635 nm fluorescence, primary screen (AID 1104); conditions: EGFR binding, higher = more signal;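 further: score merges 667 nm emission intensity with spot signal to noise over triplicate slides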
Chain of Epidermal growth factor receptor (Homo sapiens) (P00533 whole entry, looked up): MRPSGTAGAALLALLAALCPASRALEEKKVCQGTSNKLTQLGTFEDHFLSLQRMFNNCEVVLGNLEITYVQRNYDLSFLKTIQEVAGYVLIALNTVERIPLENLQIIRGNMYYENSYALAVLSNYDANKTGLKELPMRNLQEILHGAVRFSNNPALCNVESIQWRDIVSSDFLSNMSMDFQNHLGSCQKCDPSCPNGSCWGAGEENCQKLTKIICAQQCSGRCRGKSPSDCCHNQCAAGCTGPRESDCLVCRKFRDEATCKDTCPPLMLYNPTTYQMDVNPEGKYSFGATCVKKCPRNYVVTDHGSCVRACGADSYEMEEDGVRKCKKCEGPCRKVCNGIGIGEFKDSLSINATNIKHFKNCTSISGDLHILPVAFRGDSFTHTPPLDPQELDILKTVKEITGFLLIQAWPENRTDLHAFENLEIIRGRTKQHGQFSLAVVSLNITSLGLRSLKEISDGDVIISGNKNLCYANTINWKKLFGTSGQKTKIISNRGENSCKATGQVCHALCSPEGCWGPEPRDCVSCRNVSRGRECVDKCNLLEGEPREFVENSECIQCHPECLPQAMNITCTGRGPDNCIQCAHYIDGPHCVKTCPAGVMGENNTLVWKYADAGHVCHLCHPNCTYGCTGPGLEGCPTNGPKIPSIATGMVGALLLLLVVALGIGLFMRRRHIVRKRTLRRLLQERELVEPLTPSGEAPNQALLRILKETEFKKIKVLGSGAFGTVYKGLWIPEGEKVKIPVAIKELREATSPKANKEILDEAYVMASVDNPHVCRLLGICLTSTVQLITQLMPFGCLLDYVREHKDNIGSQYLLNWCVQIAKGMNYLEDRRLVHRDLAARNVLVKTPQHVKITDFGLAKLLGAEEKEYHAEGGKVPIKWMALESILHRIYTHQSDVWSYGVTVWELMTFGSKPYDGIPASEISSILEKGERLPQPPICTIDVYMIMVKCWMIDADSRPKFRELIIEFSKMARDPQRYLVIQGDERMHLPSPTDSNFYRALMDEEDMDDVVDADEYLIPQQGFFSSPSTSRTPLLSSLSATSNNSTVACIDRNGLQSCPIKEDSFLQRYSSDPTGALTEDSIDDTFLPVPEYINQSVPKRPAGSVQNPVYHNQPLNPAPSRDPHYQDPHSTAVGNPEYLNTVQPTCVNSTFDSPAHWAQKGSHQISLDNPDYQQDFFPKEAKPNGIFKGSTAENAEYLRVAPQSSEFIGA

[8] = biological target: Follistatin-related protein 3 (Homo sapiens) (UniProt O95633); assay: compounds binding follistatin-related protein 3 – biochemical, small-molecule microarray, 635 nm fluorescence, primary screen (AID 1105); conditions: FSTL3 binding, higher = more signal;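 further: score merges emission near 667 nm and signal to noise per printed spot across three slides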
Chain of Follistatin-related protein 3 (Homo sapiens) (O95633 whole entry, looked up): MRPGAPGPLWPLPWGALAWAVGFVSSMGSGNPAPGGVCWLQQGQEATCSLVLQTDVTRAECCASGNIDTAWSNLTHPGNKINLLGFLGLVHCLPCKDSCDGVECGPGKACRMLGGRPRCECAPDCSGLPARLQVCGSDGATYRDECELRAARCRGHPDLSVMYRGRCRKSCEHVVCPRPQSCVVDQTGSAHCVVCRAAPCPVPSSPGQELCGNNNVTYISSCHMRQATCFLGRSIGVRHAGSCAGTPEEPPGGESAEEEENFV

[9] = biological target: Dickkopf-related protein 1 (Homo sapiens) (UniProt O94907); assay: small molecules binding DKK1 protein – biochemical, small-molecule microarray, 635 nm fluorescence scan, primary screen (AID 1106); conditions: higher = more signal;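 further: score merges emission near 667 nm with signal to noise over three replicate slides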
Chain of Dickkopf-related protein 1 (Homo sapiens) (O94907 whole entry, looked up): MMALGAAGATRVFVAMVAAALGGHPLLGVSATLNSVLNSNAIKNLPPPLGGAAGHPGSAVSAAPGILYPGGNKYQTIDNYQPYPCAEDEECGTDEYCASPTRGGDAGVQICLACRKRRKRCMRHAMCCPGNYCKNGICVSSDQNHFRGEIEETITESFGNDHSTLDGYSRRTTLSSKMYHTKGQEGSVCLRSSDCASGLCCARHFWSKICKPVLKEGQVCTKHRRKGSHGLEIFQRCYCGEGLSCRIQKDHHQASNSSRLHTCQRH

[10] = tested on: Inhibin beta A chain (activin A); assay: small molecules binding activin A – biochemical, small-molecule microarray, 635 nm fluorescence scan, primary screen (AID 1107); conditions: INHBA, higher = more signal;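 further: mouse activin A protein probed at 4.33 µg/mL on printed slides; score merges bound-protein fluorescence near 667 nm with spot signal-to-noise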
[11] = tested on: Human papillomavirus type 1a protein E7 (residues 44-93); assay: small molecules binding HPV E7 44-93 – biochemical, small-molecule microarray, residues 44-93, 635 nm fluorescence, primary screen (AID 1108); conditions: fluorescence 635 nm, higher = more signal;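 further: E7 fragment applied at 1 µg/mL in TBST for 1 h at 4 C; score combines spot fluorescence with its signal to noise ratio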
[12] = hepatitis C replication reporter changes, two-sided – Huh7 cells, luciferase reporter, HCV replication inhibitor project, primary screen (AID 1109); conditions: Huh7 HCV replicon luciferase reporter, 48 h; higher = more signal;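 further: huh7 hepatoma cells harbouring a luciferase neomycin HCV replicon reporter; luciferase luminescence as measure of HCV replicon replication; test concentration not given here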
[13] = biological target: Left-right determination factor 2 (Homo sapiens) (UniProt O00292); assay: small molecules binding LEFTY2 protein – biochemical, small-molecule microarray, 635 nm fluorescence scan, primary screen (AID 1110); conditions: higher = more signal
Chain of Left-right determination factor 2 (Homo sapiens) (O00292 whole entry, looked up): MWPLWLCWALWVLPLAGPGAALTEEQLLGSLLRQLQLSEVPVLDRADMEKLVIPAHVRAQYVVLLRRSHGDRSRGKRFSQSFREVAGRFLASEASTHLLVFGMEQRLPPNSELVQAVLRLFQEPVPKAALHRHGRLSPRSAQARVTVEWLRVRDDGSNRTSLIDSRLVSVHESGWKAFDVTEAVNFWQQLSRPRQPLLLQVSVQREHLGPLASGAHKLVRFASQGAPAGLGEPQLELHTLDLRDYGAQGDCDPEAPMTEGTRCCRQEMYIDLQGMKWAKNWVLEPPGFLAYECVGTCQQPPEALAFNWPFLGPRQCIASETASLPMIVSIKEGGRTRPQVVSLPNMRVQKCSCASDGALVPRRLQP

[14] = biological target: Calmodulin-1 (Homo sapiens) (UniProt P0DP23); assay: small molecules binding calmodulin-1 with EGTA – biochemical, small-molecule microarray, Cy5-labelled CALM1, profiling panel (AID 1111); conditions: Cy5-CALM1 binding fluorescence, higher = more signal;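 further: labelled calmodulin applied in Tris saline Tween buffer holding calcium plus EGTA and DTT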
[15] = biological target: Calmodulin-1 (Homo sapiens) (UniProt P0DP23); assay: small molecules binding Ca-loaded calmodulin-1 – biochemical, small-molecule microarray, Cy5-labelled CALM1, plus calcium, artefact control for SMM control-protein annotation, profiling panel (AID 1112); conditions: Cy5-CALM1 binding fluorescence, higher = more signal;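 further: score merges spot fluorescence with signal to noise from triplicate slides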
[16] = probe aWnt5a binding to arrayed compounds – biochemical, biotinylated probe, 635/667 nm fluorescence, primary screen (AID 1113); conditions: small-molecule microarray, higher = more signal;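 further: score merges 667 nm fluorescence intensity with signal-to-noise per printed feature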
[17] = probe aShh binding to arrayed compounds – biochemical, biotinylated probe, 635/667 nm fluorescence, primary screen (AID 1114); conditions: small-molecule microarray, higher = more signal;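 further: probe is biotin-labelled aShh protein from a stem cell growth factor screen; measures binding of labelled protein to compounds printed on the slide; score merges feature fluorescence at 667 nm with signal-to-noise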
[18] = probe aNog binding to arrayed compounds – biochemical, biotinylated probe, 635/667 nm fluorescence, primary screen (AID 1115); conditions: small-molecule microarray, higher = more signal;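 further: probe is biotinylated aNog protein used at 0.15 µg/mL for 1 h at 4 C; z-score combines 667 nm fluorescence of each spot with its signal to noise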
[19] = biological target: Torsin-1A-interacting protein 1 (Homo sapiens) (UniProt Q5JTV8); assay: compound microarray binding of lysate hLAP1 – cell lysate, small-molecule microarray, COS7 lysate, 635/667 nm fluorescence, primary screen (AID 1116); conditions: 635 nm fluorescence, higher = more signal
Chain of Torsin-1A-interacting protein 1 (Homo sapiens) (Q5JTV8 whole entry, looked up): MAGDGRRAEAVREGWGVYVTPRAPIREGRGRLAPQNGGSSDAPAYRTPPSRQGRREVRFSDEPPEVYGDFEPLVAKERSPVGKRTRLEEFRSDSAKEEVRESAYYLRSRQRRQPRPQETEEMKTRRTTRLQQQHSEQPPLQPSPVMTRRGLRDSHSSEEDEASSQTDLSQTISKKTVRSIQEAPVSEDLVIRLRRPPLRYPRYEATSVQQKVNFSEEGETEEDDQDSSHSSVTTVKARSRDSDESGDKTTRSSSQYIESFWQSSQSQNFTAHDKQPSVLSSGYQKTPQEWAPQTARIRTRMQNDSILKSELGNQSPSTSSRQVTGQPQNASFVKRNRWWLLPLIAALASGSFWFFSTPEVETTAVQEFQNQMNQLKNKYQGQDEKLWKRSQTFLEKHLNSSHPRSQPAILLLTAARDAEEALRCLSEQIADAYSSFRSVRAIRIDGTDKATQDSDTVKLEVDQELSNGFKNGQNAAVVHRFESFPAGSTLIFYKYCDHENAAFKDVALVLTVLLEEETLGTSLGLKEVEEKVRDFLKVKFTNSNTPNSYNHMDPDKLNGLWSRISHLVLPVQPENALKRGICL

[20] = biological target: Alpha-bungarotoxin (Bungarus multicinctus) (UniProt P60615); assay: compounds binding labelled alpha-BTX control protein – biochemical, small-molecule microarray, Alexa647 label, 635/667 nm fluorescence, artefact control for SMM control protein annotation, profiling panel (AID 1117); conditions: alpha-BTX-A647 binding fluorescence, higher = more signal
Chain of Alpha-bungarotoxin (Bungarus multicinctus) (P60615 whole entry, looked up): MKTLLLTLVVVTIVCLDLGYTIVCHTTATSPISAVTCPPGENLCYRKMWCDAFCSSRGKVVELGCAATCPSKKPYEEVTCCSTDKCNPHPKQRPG

Structure (SMILES) | composite z-score [1] | composite z-score [2] | composite z-score [3] | z-score [4] | composite z-score [5] | composite z-score [6] | composite z-score [7] | composite z-score [8] | composite z-score [9] | composite z-score [10] | composite z-score [11] | z-score [12] | composite z-score [13] | composite z-score [14] | composite z-score [15] | composite z-score [16] | composite z-score [17] | composite z-score [18] | composite z-score [19] | composite z-score [20]
CC(C)(C)OC(=O)CC[C@]1(C(=O)NCC(O)CO)N=C(c2ccc(OCCCO)cc2)O[C@H]1c1ccccc1N=[N+]=[N-] (stereo not given in full) | 1.18 | 1.24 | 1.31 | -0.254 (inactive) | 1.4 | -0.0629 | -0.0913 | 0.352 | 0.175 | -0.0171 | 0.438 | 1.18 | 0.0607 | 1.28 | 0.434 | 0.0775 | -0.221 | 1.36 | 2.06 | 0.931
COC(=O)[C@@]1(Cc2ccccc2)[C@H]2c3cc(C(=O)N(C)C)n(CCSC(=N)N)c3C[C@H]2CN1C(=O)c1ccccc1 | 1.16 | 0.743 | 1 | 0.61 (inactive) | -0.315 | -0.102 | -0.649 | -0.406 | -1.49 | 1.01 | -0.98 | -0.588 | -0.76 | 0.96 | 0.0575 | -0.0006 | -0.138 | 1.39 | 3.21 | -0.351
O=C1C2C=CC(C(O)C3CCCCC3)N(n3cnnc3)C2C(=O)N1Cc1ccccc1 (stereo not given) | 0.815 | 0.224 | 0.623 | -1.3 (inactive) | 1.16 | 1.1 | 0.0887 | 1.21 | -0.0435 | 1.13 | 1.45 | -0.911 | -0.0665 | 0.879 | -0.195 | 0.0914 | -0.0064 | 1.07 | 0.598 | 0.496
C=CCC(OC(C)=O)[C@@H]1[C@@H](N(Cc2cc3ccccc3o2)C(=O)c2cccc3ccccc23)c2cc(OCCCO)ccc2N1C(=O)c1ccc2ccccc2n1 (stereo not given in full) | -0.408 | 0.749 | 0.317 | -0.73 (inactive) | 0.169 | 0.0025 | 0.3 | -0.0659 | 0.121 | 1.1 | 0.193 | 0.0107 | 0.186 | -0.153 | 0.304 | -0.0346 | -0.0813 | -0.0381 | 0.615 | 0.0884
[N-]=[N+]=Nc1ccccc1[C@H]1OC(c2ccc(OCCCO)cc2)=N[C@@]1(Cc1ccccc1)C(=O)NCC(O)CO (stereo not given in full) | 0.315 | 0.78 | 0.981 | -0.562 (inactive) | -0.0795 | 0.0637 | -0.942 | -0.283 | -0.535 | 0.647 | 1.38 | -1.29 | -1.04 | 1.04 | 1 | 0.119 | 0.257 | 0.0005 | 1.5 | 1.57
Cc1ccc(S[C@]2(C(=O)NCCCN(C)C)CC(=O)N(C3Cc4ccccc4C3)[C@@H]2c2ccc(CO)cc2I)cc1 | 1.58 | 0.182 | 0.932 | -1.53 (inactive) | -0.795 | -0.719 | -0.487 | -0.335 | -0.976 | 0.794 | 0.257 | -2.83 | -1.11 | 0.0811 | -0.358 | 0.0792 | 0.207 | -0.291 | 0.157 | 0.651
NC(=O)N1C(=O)C2C(C1=O)C1C=C(CCCO)C2C(C2CC2)N1Cc1sc2ccccc2c1Cl (stereo not given) | 0.903 | -0.129 | 0.256 | 1.01 (inactive) | 1.15 | 1.09 | -0.271 | 0.808 | 0.158 | 0.303 | 0.173 | -1.63 | 0.138 | 1.42 | 0.459 | -0.0685 | 0.138 | 0.654 | 1.19 | 1.67
N#Cc1ccc(-c2cccc(=O)o2)cc1 | 0.306 | -0.269 | -0.0642 | 0.862 (inactive) | 0.219 | 0.441 | 0.506 | 0.345 | 0.0771 | 0.254 | 0.561 | -0.0585 | 0.0266 | -0.179 | -0.564 | -0.0383 | -0.349 | 0.119 | -0.102 | 0.26
Cc1ccc(N2C(=O)c3ccccc3[C@](C)(C(=O)NCCCN(C)C)[C@@H]2c2ccc(CO)cc2)nc1 | 0.485 | -0.0971 | 0.451 | 0.055 (inactive) | -0.47 | -1.21 | -1.1 | -0.444 | -0.599 | 0.573 | 0.571 | -0.199 | -1.05 | -0.213 | -0.338 | -0.148 | -0.138 | -0.348 | -0.312 | 0.149
C=CCOC(=O)[C@H]1[C@@H]2C(=O)O[C@@H](c3ccccc3)[C@@H](c3ccccc3)N2[C@@H](c2ccc(OCCOC(=O)[C@@H]3C[C@@H]4C(=O)N[C@@H](CCCC[N+](C)(C)C)C(=O)N4[C@@H]3c3ccc(O)cc3)cc2)[C@]12C(=O)Nc1ccc(I)cc12 | 1.1 | 0.031 | -0.211 | -0.21 (inactive) | 1.2 | 1.24 | 0.934 | 1.21 | 1.07 | 0.723 | 1.41 | -2.84 | 0.668 | 0.167 | -0.49 | 0.0324 | 0.203 | 1.06 | 1.84 | 0.74
